# Where “and” joins values, the source holds several entries; their conditions need not be identical. Identical values can stand only once. Calls of active or inactive are those of the source. Rule as the data show it, unless noted: active = inhibition above about 80%; inactive = the rest.
# Tests used:
# [1] = LFS_MB_P medulloblastoma growth inhibition, cell-based, chromothripsis tumors, cisplatin or BGB combos (AID 1671449); settings: LFS_MB_P medulloblastoma cells;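 also: cells exposed for 96 hours; 0% = vehicle DMSO and 100% = killing by high DMSO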
# [2] = HDN33 neuroblastoma growth inhibition, cell-based, chromothripsis tumors, cisplatin or BGB combos (AID 1671450); settings: HDN33 neuroblastoma cells, stronger effect = higher value;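 also: cells exposed to compound for four days; 0% = vehicle DMSO and 100% = cell killing by high DMSO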
# [3] = ICB984 medulloblastoma cell growth inhibition, synergistic combos for chromothripsis tumors, cisplatin or BGB combos (AID 1671451; call rule not given here;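 also: cells exposed for 96 hours before readout; 0% = vehicle DMSO and 100% = killing by high DMSO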); settings: ICB984 medulloblastoma cells, drug combinations, stronger effect = higher value
# [4] = LFS_MB_1R medulloblastoma cell growth inhibition, synergistic combos for chromothripsis tumors, cisplatin or BGB combos (AID 1671452); settings: LFS_MB_1R medulloblastoma cells, stronger effect = higher value;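 also: cells exposed for 96 hours before readout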
# [5] = HTB85 osteosarcoma cell growth inhibition, synergistic combos for chromothripsis tumors, BGB or cisplatin IC20 combos (AID 1671453); settings: HTB85 osteosarcoma cells, drug combinations, stronger effect = higher value;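 also: cells exposed for 96 hours before readout; 0% = vehicle DMSO and 100% = high DMSO killing control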
# [6] = CRL2098 osteosarcoma cell growth inhibition, synergistic combos for chromothripsis tumors, BGB or cisplatin IC20 combos (AID 1671454); settings: CRL2098 osteosarcoma cells, drug combinations, stronger effect = higher value;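 also: cells exposed for 96 h before readout; 0% = vehicle DMSO and 100% = killing by high DMSO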
# [7] = HD-MB03 medulloblastoma cell growth inhibition, synergistic combos for chromothripsis tumors, BGB or cisplatin IC20 combos (AID 1671455; in the data active = inhibition above about 83%;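 also: 0% = vehicle DMSO and 100% = high DMSO as cytotoxic control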); settings: HD-MB03 medulloblastoma cells, stronger effect = higher value
# [8] = UWB1.289 ovarian carcinoma cell growth inhibition, synergistic combos for chromothripsis tumors, BGB or cisplatin combos (AID 1671456); settings: UWB1.289 ovarian carcinoma cells, stronger effect = higher value;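 also: cells exposed to compound for four days; 0% = vehicle DMSO and 100% = killing by high DMSO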
# [9] = LFS_MB_2R medulloblastoma cell growth inhibition, synergistic combos for chromothripsis tumors, cisplatin combos (AID 1671457); settings: LFS_MB_2R medulloblastoma cells, stronger effect = higher value;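 also: cells exposed to compound for four days before readout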
# [10] = MDA-MB-436 breast carcinoma cell growth inhibition, synergistic combos for chromothripsis tumors, BGB or cisplatin combos (AID 1671458; call rule not given here;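 also: cells exposed for 96 hours; 0% = vehicle DMSO and 100% = killing by high DMSO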); settings: MDA-MB-436 breast carcinoma growth inhibition, drug combinations, stronger effect = higher value
# [11] = UWB1.289_BRCA1 ovarian cancer growth, cell-based, BGB or cisplatin combinations (AID 1671459); settings: UWB1.289 BRCA1 ovarian carcinoma, drug combinations, stronger effect = higher value
# [12] = human astrocyte viability loss, single and combined drugs, cytotoxicity control for chromothriptic childhood tumor combination screen, cell-based, BGB or cisplatin IC20 combos (AID 1671460); settings: Human astrocytes, drug combinations, stronger effect = higher value;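 also: cells exposed to compounds for 96 hours before viability readout; 0% = vehicle and 100% = killing control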
# [13] = growth inhibition of BT084 medulloblastoma cells, cell-based, ICGC_MB145, cisplatin and BGB IC40 combos (AID 1671461); settings: drug combinations, stronger effect = higher value;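 also: cells exposed to drugs for 96 hours; 0% = vehicle DMSO and 100% = high DMSO full killing control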
# [14] = growth inhibition of RCMB18 medulloblastoma cells, cell-based, cisplatin and BGB IC40 combos (AID 1671462); settings: stronger effect = higher value;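 also: cells exposed to compound for four days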
# [15] = growth inhibition of CRL1545 osteosarcoma cells, cell-based, cisplatin and BGB IC20 combos (AID 1671464); settings: stronger effect = higher value;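 also: cells exposed to compound for 96 hours before readout; 0% = vehicle DMSO and 100% = high DMSO killing control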
# [16] = measured here: combination with BGB IC40, at 0.05 µM
# [17] = measured here: with BGB IC20 combination, at 0.5 µM
# [18] = measured here: with cisplatin IC20 combination, at 0.5 µM
# [19] = measured here: combination with cisplatin, at 0.5 µM
# [20] = measured here: combination with cisplatin, at 5 µM
smiles,measurement,setting,value
CN(C)CCNC(=O)c1cccn2c(=O)c3cc4ccccc4cc3nc12,inhibition,"[1]; at 0.5 µM, stronger effect = higher value",-18% (inactive) and -22.8% (inactive)
same,inhibition,"[1]; measured here: combination with BGB IC20, at 0.005 µM",-22.4% and -7.9%
same,inhibition,"[1]; measured here: combination with BGB IC40, at 0.005 µM",-33.3% and -28%
same,inhibition,[1]; [16],-30.9% and 0.948%
same,inhibition,"[1]; measured here: combination with cisplatin, at 0.5 µM, stronger effect = higher value",-27.4% and -25.4%
same,inhibition,"[1]; measured here: combination with cisplatin, at 5 µM, stronger effect = higher value",25.9% and 73.9%
same,inhibition,"[2]; BGB combo, at 5 µM",58.1% and 71.8%
same,inhibition,[2]; at 0.5 µM,4.02% (inactive) and 16.5% (inactive)
same,inhibition,"[2]; cisplatin combo, at 5 µM",63.6% and 83.1%
same,inhibition,[2]; [17],-3.52% and 15.5%
same,inhibition,[2]; [18],5.98% and 5.66%
same,inhibition,"[2]; single agent, at 5 µM",67.9% and 86.2%
same,inhibition,"[3]; BGB IC20 combo, at 0.005 µM",-2.65% and -7.73%
same,inhibition,"[3]; BGB IC40 combo, at 0.005 µM",-19% and -46.8%
same,inhibition,"[3]; BGB IC40 combo, at 0.05 µM",29.2% and 25.5%
same,inhibition,[3]; at 0.5 µM,-22.7% (inactive) and -19.3% (inactive)
same,inhibition,"[3]; cisplatin combo, at 0.05 µM",25.8% and 22.5%
same,inhibition,"[3]; cisplatin combo, at 0.5 µM",-35.6% and -11.2%
same,inhibition,"[3]; cisplatin combo, at 5 µM",-26.2% and -47.1%
same,inhibition,"[3]; measured here: 5 uM single agent, at 5 µM",-15.3% and -26.1%
same,inhibition,[4]; at 0.5 µM,-22.6% (inactive) and -0.28% (inactive)
same,inhibition,[4]; [16],-22.9% and -35.5%
same,inhibition,[4]; [19],-29.9% and 26.6%
same,inhibition,[4]; [20],66.5% and 90.2%
same,inhibition,[5]; at 0.5 µM,-6.94% (inactive) and -9.64% (inactive)
same,inhibition,"[5]; measured here: with BGB IC20, at 0.5 µM",10% and -19.8%
same,inhibition,"[5]; measured here: with BGB IC20, at 5 µM",24.9% and 50.6%
same,inhibition,"[5]; measured here: with cisplatin IC20, at 0.5 µM",-22.5% and -20.8%
same,inhibition,"[5]; measured here: with cisplatin IC20, at 5 µM",24% and 36.1%
same,inhibition,"[5]; single agent, at 5 µM",45.2% and 66.6%
same,inhibition,[6]; at 0.5 µM,2.28% (inactive) and -30.7% (inactive)
same,inhibition,"[6]; measured here: combination with BGB at IC20, at 0.5 µM",-26.7% and 2.29%
same,inhibition,"[6]; measured here: combination with cisplatin at IC20, at 0.5 µM",7.69% and -23.9%
same,inhibition,[7]; at 0.5 µM,0.57% (inactive) and 18.1% (inactive)
same,inhibition,"[7]; measured here: combo with BGB at IC20, at 0.5 µM",5% and 20.5%
same,inhibition,"[7]; measured here: combo with cisplatin at IC20, at 0.5 µM",-3.84% and 18.8%
same,inhibition,[8]; at 0.5 µM,10.9% (inactive) and 15.8% (inactive)
same,inhibition,"[8]; measured here: inhibition with BGB combination, at 0.05 µM",-15.6% and -22%
same,inhibition,"[8]; measured here: inhibition with cisplatin combination, at 0.05 µM",-3.25% and -14.4%
same,inhibition,[9]; at 0.5 µM,-28.9% (inactive) and -23.7% (inactive)
same,inhibition,[9]; [19],-34.7% and -23.8%
same,inhibition,[9]; [20],-8.3% and 23.4%
same,inhibition,[10]; at 0.5 µM,-19.8% (inactive) and -0.82% (inactive)
same,inhibition,"[10]; measured here: BGB combination, at 0.5 µM",-29.6% and -21.4%
same,inhibition,"[10]; measured here: BGB combination, at 5 µM",5.41% and 28.4%
same,inhibition,"[10]; measured here: cisplatin combination, at 0.5 µM",-39.6% and -3.6%
same,inhibition,"[10]; measured here: cisplatin combination, at 5 µM",-6.72% and 54.3%
same,inhibition,"[11]; BGB combination, concentration series, at 5 µM",35.7% and 58.1%
same,inhibition,[11]; at 0.5 µM,9.64% (inactive) and 20.1% (inactive)
same,inhibition,"[11]; cisplatin combination, concentration series, at 5 µM",60% and 77.2%
same,inhibition,[12]; at 0.5 µM,16.8% (inactive) and 32.4% (inactive)
same,inhibition,"[12]; measured here: combo with BGB IC20, at 0.5 µM",18.7% and 31.3%
same,inhibition,"[12]; measured here: combo with cisplatin IC20, at 0.5 µM",0.257% and 17.6%
same,inhibition,[13]; at 0.5 µM,-10% (inactive) and -13.6% (inactive)
same,inhibition,"[13]; cisplatin combination, at 0.5 µM",-8.31% and -7.28%
same,inhibition,"[13]; cisplatin combination, at 5 µM",-110% and 45.2%
same,inhibition,"[13]; measured here: BGB IC40 combination 0.05 uM, at 0.05 µM",-36.7% and -32.1%
same,inhibition,"[13]; single agent, at 5 µM",-53.7% and -33.8%
same,inhibition,[14]; at 0.5 µM,-4.43% (inactive) and -8.03% (inactive)
same,inhibition,"[14]; cisplatin combo, at 5 µM",24.5% and 56.4%
same,inhibition,"[14]; measured here: BGB IC40 combination, at 0.05 µM",-9.99% and -6.24%
same,inhibition,[14]; [19],-30.6% and 30.2%
same,inhibition,"[14]; single agent, at 5 µM",-2.75% and -32%
same,inhibition,[15]; at 0.5 µM,6.65% (inactive) and -6.99% (inactive)
same,inhibition,[15]; [17],19.7% and -21.2%
same,inhibition,[15]; [18],-1.47% and 0.101%
same,inhibition,"[15]; single agent, at 0.05 µM",-9.51% and -11.2%
same,inhibition,"[15]; single agent, at 5 µM",37.2% and 93.5%

# — PubChem BioAssay
